Screening results: PubChem, National Center for Advancing Translational Sciences (NCATS)
D2 PAM-1: Beta-Arrestin HTS for Positive Allosteric Modulators of the Human D2 Dopamine Receptor: Potentiators | D(2) dopamine receptor (Homo sapiens), P14416 | DiscoveRx D2 beta-arrestin cells, luminescence, 90 min; 100% = 57 uM dopamine signal | potentiation, % (no concentration beside the values) | actives 0.23% (n = 360,000) | AID 624464, 2012; in the data active = potentiation above about 50%; inconclusive = mostly about 30% to 49%
Target sequence (P14416 whole entry, looked up): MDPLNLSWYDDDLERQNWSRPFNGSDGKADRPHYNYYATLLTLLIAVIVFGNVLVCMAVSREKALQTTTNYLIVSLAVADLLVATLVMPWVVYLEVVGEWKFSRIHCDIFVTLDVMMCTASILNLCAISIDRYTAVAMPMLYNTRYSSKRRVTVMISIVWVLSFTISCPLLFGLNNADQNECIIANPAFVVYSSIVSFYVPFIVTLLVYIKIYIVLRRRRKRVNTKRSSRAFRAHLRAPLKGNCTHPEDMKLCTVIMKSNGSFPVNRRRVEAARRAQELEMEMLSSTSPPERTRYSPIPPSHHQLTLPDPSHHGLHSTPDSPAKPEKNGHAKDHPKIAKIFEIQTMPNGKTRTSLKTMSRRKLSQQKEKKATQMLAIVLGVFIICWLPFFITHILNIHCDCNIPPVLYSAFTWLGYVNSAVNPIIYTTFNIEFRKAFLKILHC
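PathHunter D2 cells, attached overnight at 37 deg C, received compound in DMSO plus dopamine at EC20 (50 nM final) for 90 min at 37 deg C. Beta-arrestin recruitment was read as luminescence after 1 h with detection reagent at ambient temperature.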
D2 PAM-2: HTS Assay for Positive Allosteric Modulators of the Human D2 Dopamine Receptor: Primary Screen for Potentiators | HEK293 T-REx D2, calcium flux, EC20 dopamine potentiation | AID 485347, 2010 | D(2) dopamine receptor (Homo sapiens), P14416 | actives 0.34% (n = 340,000) | potentiation, % at 10 µM;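 active = potentiation over 3 SD above the plate norm, cut at about 30% in these data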; also: 0% is about no effect
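Cells plated with tetracycline inducer and held overnight at 30 C; calcium dye loaded 30–90 min at room temperature; baseline taken, compound added and read 180 s; EC20 dopamine then added and read 180 s.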
D2 ag-1: HTS Assay for Allosteric Agonists of the Human D2 Dopamine Receptor: Primary Screen for Agonists; HEK293 T-REx D2 cells, calcium flux agonist mode; actives 0.53% (n = 340,000); activation, % at 2 µM;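 active = activation over 3 SD above normal in the single-dose calcium agonist read, cut at about 30% in these data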; also: 0% is about no effect
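Agonism is scored from calcium flux in a force-coupled, inducible HEK293 cell line expressing D2, read kinetically for 180 s after compound addition against dopamine controls.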
D2 antag: HTS Assay for Allosteric Antagonists of the Human D2 Dopamine Receptor: Primary Screen for Antagonists; D(2) dopamine receptor (Homo sapiens), P14416; HEK293 TREx D2 cells, calcium flux, dopamine EC80; inhibition, % at 10 µM; actives 2% (n = 340,000); in the data active = inhibition above about 30%; inactive = below that, where a call was filed; also: 0% is about no effect
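Cells plated overnight at 30 C with tetracycline; no-wash calcium dye, 30–90 min RT; 10 s baseline; compound pinned; 180 s read; EC80 dopamine added; another 180 s read.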
D2 ag-2: Beta-Arrestin HTS for Positive Allosteric Modulators of the Human D2 Dopamine Receptor: Agonists; DiscoveRx PathHunter D2 beta-arrestin, luminescence, 90 min; 100% = 57 uM dopamine signal; activation, % (test concentration not listed); actives 0.084% (n = 360,000); AID 624465, 2012; in the data active = activation above about 40%; inconclusive = between about 15% and that limit
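DiscoveRx PathHunter D2 beta-arrestin cells (2,100/well) attached overnight, then compound-stimulated 90 min at 37 C in HBSS/10 mM HEPES/0.1% Tween-20 buffer; beta-galactosidase complementation read by luminescence after 1 h at ambient temperature. Dopamine 57 uM final (EC100) as control.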
D3 ag: qHTS of D3 Dopamine Receptor Agonist: D3 Dopamine Receptor B-arrestin Agonist Confirmatory Assay | shares compounds with D2 ag-1 | DiscoveRx D3 beta-arrestin cells, luminescence, 90 min | Potency, µM (series often up to 76.9 µM), inactives show at the top dose activation, usual class: activators | actives 4% (n = 2,300) | AID 720506, 2013;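 also: potency is read from the fitted curve at half-maximal effect; 100% = dopamine control response; nearly all actives have a fitted effect of over 70% in size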
D2 ag-3: qHTS of D3 Dopamine Receptor Agonist: D2 Dopamine Receptor B-arrestin Agonist Counterscreen; shares compounds with D2 ag-1; DiscoveRx PathHunter D2 beta-arrestin, luminescence, 90 min; response scale: percent relative to full dopamine signal; Potency, µM (titrated, usually from 76.9 µM), without a hit: top-dose activation, hits mostly activators; actives 5.9% (n = 2,300); also: potency is read from the fitted curve at half-maximal effect; % of control where 0% means no effect; nearly all actives have a fitted effect of over 70% in size
Numbers without * were called inactive; ? = inconclusive; . = not tested or not shown. Only some compounds are listed: those with a hit (about 2.4% of all), similar ones and a draw of the others. Unless noted, calls follow the shape of the dose curve; as a rule, active = well fitted activation curve with a large enough effect; inconclusive = small, poorly fitted or top-dose-only effect; inactive = flat fitted curve, though single readings scatter.

SMILES	D2 PAM-1	D2 PAM-2	D2 ag-1	D2 antag	D2 ag-2	D3 ag	D2 ag-3
CCOC(=O)c1ccc(OCC2c3cc(OC)c(OC)cc3CCN2C(=O)Cc2ccc(OC)c(OC)c2)cc1 (centres undefined)	.	14.1	0.6	.	.	.	.
COC(=O)C(N)Cc1ccc(O)c(O)c1 (centres undefined)	25.9	-5.4	41.3*	-3.7	8.4	26.2%	21.5%
O=C(NC1(Cc2ccccc2)CCN(CCc2cccs2)C1=O)c1ccccc1 (centres undefined)	-4.1	9.6	-0.4	-0.3	4.3	-11.3%	-3.6%
O=C(Nc1ccc(OCc2cc(=O)n3ccccc3n2)cc1)c1ccccc1Cl	.	12.9	1.1	.	.	.	.
COc1ccccc1N1CCN(CCCNC(=O)Nc2ccccc2)CC1	-12.3	-30.2	86.6*	101.0*	?	29.1%	27.8%
CCOc1ccccc1CNC(=O)c1ccc(N2Cc3ccccc3Oc3ncccc32)s1	.	0.3	0.4	.	.	.	.
CCOc1ccc2nc(NC(=O)c3nc(SCc4ccccc4F)ncc3Cl)sc2c1	.	3.8	0.2	.	.	.	.
COc1ccc(NC(=O)CCn2c(-c3ccc(F)cc3)cc(C(C)=O)c2C)c(OC)c1	.	6.3	0.0	.	.	.	.
Cc1ccccc1-n1nc(CO)c(C(=O)NCc2cccs2)n1	.	-8.3	.	.	.	.	.
COc1ccc(CN(Cc2ccco2)c2cnc(S(C)(=O)=O)nc2C(=O)Nc2ccc(F)cc2)cc1	.	1.9	3.2	.	.	.	.
Cc1cccc(C)c1OCCn1c(CCNC(=O)C2CCCCC2)nc2ccccc21	.	2.7	-0.2	.	.	.	.
O=C(CNC(=O)c1ccc(Br)o1)NCC1CCCCC1	-20.8	-4.7	0.2	-11.4	-3.2	-5.3%	-6.5%
CN(C(=O)c1ccc(NC(=O)Cc2ccc(NC(=O)C3CCN(C(=O)c4ccccc4)CC3)cc2)cc1)C1CC1	-13.8	2.4	0.6	-2.5	-4.1	-3.6%	-4.5%
CCc1ccc(-c2nc(CS(=O)CC(=O)NCCN3CCCCCC3)c(C)o2)cc1 (centres undefined)	-19.4	4.2	0.9	-2.7	-2.7	.	.
CSc1ccc(NC(=O)NCCCN2CCN(c3ccccc3F)CC2)cc1	3.1	-19.5	69.4*	100.3*	?	?	?
CCCC(=O)N1CCc2cc(OC)c(OC)cc2C1COc1ccccc1OC (centres undefined)	-3.2	9.9	-1.0	.	0.7	.	.
CCOc1ccc(CN2CCN(C(=O)c3ccco3)CC2)cc1	57.2*	.	.	.	54.3*	?	4.47µM*
Cc1c(C(=O)N2CCOCC2)oc2c1-c1nn(CC(=O)NCc3cccc(Cl)c3)cc1CC2	.	-4.4	-0.4	.	.	.	.
COc1ccc(C2=Nn3c(nnc3-c3ccccn3)SC2)cc1OC	-3.7	13.9	1.7	-15.1	-4.6	.	.
Cc1ccccc1C(=O)n1nc(-c2ccco2)nc1NCc1cccs1	.	3.8	-1.4	.	.	.	.
CN(C)Cc1c(C(=O)Nc2ccccc2)[nH]c2ccccc12	-27.9	-26.8	-0.4	45.0*	-1.0	-11.1%	-2.3%
CCOC(=O)c1sc(NC(=O)CSCc2c(C)noc2C)nc1C	-3.1	1.4	-0.9	-7.2	10.4	-5.4%	-4.2%
COc1ccc(OCCCCn2c(CO)nc3ccccc32)cc1	2.8	2.1	0.7	73.6*	9.7	5.4%	3.8%
Cc1cc(C)c(NC(=O)CSc2n[nH]c(-c3ccccc3Cl)n2)c(C)c1	.	17.8	-0.3	.	.	.	.
COC(=O)c1[nH]c2ccccc2c1NC(=O)C(C)N1CCN(C(=O)c2ccco2)CC1 (centres undefined)	-19.1	-11.9	47.0*	6.3	?	?	16.8%
SMILES	D2 PAM-1	D2 PAM-2	D2 ag-1	D2 antag	D2 ag-2	D3 ag	D2 ag-3
N/C(=N\OC(=O)c1ccc(Cl)cc1Cl)c1ccccn1	5.0	6.8	0.0	-24.5	-0.4	.	.
CCOc1ccc(CN2CCN(Cc3cccc4c3OCO4)CC2CCO)cc1 (centres undefined)	-3.6	-29.5	1.0	-28.2	-5.5	.	.
S=C(NCCCc1ccccc1)NC1CCCCC1	-21.1	-19.5	36.6*	-3.3	-3.3	5.4%	-0.6%
CNc1nc(N)c([N+](=O)[O-])c(NCc2ccccc2)n1	-21.4	-0.5	10.1	43.8*	-1.4	-12.3%	-6.5%
CN(Cc1ccccc1)C(=O)c1ccc(NC(=O)Cc2cccc(NC(=O)C3CCCN(C(=O)C4CCC4)C3)c2)cc1 (centres undefined)	-14.4	8.5	0.6	-3.9	-3.0	-2.8%	5.7%
CCOc1ccccc1N1CCN(CC(O)COc2ccc3c(C)cc(=O)oc3c2)CC1 (centres undefined)	-5.6	-13.9	54.8*	64.8*	13.3	-4.1%	14.2%
Cc1cn(C)c(CC(=O)Nc2ccc(F)cc2Cl)c1C(=O)O	.	-15.3	0.1	.	.	.	.
O=C(C1CCN(c2ncnc3c2nc2n3CCCCC2)CC1)N1CCN(c2ccccc2F)CC1	-3.4	-12.2	27.7	5.3	6.2	?	16.4%
O=C(CN1C(=O)NC2(CCCC2)C1=O)Nc1nc(-c2ccc(F)cc2)cs1	0.7	3.5	0.5	12.7	-2.3	-6.8%	2.7%
CCOC(=O)c1[nH]c(C)c(CCC(=O)Nc2cc(Cl)c(OC)cc2OC)c1C	.	-5.5	-0.8	.	.	.	.
CN1CCN(CCC(=O)N2c3ccccc3Sc3ccc(C(F)(F)F)cc32)CC1	-24.9	-18.0	0.1	-17.4	-1.2	.	.
CCCCN(CC)CCCNC(=O)CN1C(=O)CSc2ccc(S(=O)(=O)N3CCOCC3)cc21	-8.1	-17.9	23.0	-22.1	4.2	-6.3%	2.9%
CC(OC(=O)C1CCCC1)C(=O)Nc1ncc(Cl)cc1Cl (centres undefined)	-1.3	4.2	0.3	-5.9	2.2	-2.6%	-1.7%
CCC(CO)Oc1cc(NCc2ccccc2)c2ncn(C(C)C)c2c1 (centres undefined)	-16.2	.	.	.	6.4	.	.
CC1(C)C2([N+](=O)[O-])CN3CC1([N+](=O)[O-])CN(C2)C3c1ccc(O)c(O)c1 (centres undefined)	4.7	5.3	1.3	9.8	1.5	16.6%	4.3%
